This passage reports inhibition results from ChEMBL document CHEMBL3433997, “St. Jude Leishmania screening dataset” (2016).

The structures appear in SMILES notation.

One experiment deals with Solute carrier family 2, facilitated glucose transporter member 1 (Homo sapiens) (UniProt P11166). Briefly: ST_JUDE_LEISH: Cytotoxicity at 2uM final concentration against transgenic Leishmania Mexicana promastigotes LmGLUT1 that are glucose transport deficient and complemented with the human glucose transporter GLUT1. Activity is measured by DNA content using SYBR green in vitro. It counts as functional.
Solute carrier family 2, facilitated glucose transporter member 1 (Homo sapiens), sequence (P11166 whole entry): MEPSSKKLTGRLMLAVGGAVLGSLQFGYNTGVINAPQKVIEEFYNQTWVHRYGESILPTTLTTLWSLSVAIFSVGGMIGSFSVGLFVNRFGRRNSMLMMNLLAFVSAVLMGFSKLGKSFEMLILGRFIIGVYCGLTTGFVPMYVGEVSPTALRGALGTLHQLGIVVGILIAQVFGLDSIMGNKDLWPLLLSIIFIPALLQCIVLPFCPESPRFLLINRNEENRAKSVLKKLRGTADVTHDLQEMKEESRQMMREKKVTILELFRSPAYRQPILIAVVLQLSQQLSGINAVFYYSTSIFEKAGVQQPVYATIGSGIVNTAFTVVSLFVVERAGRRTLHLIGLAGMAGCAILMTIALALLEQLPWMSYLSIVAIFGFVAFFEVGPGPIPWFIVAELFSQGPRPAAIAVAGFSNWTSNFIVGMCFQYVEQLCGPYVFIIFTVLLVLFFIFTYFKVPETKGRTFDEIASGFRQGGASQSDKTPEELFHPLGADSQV
Regarding `CCCCCCOc1ccc(/C(N)=N\Cc2ccccc2)c2c1CCCC2`, the inhibition is 2.62%.

Take `CCOc1cc(Cc2cnc(N)nc2N)cc(OCC)c1OCCCCC(=O)OC`: the inhibition stood at 4.55%.

For the compound `COc1ccc(CNC2CCN(C)CC2)cc1-c1ccc(S(=O)(=O)NCCc2ccccn2)s1`, the inhibition is -2.94%.

For `N#Cc1ccc(CN2CCC(NC(=O)c3ccc(-c4nnc(-c5cccc6ccccc56)o4)cc3)CC2)cc1`, the inhibition is 4.73%.

For the compound `O=C(CSc1cccc[n+]1[O-])c1ccc(Cc2ncc(C(F)(F)F)cc2Cl)s1`, the inhibition turned out to be 9.45%.

Turning to `N#Cc1ccc(N(CCOc2ccc(Cl)c(F)c2)Cc2ccccc2C(F)(F)F)cc1C(F)(F)F`, the inhibition was 3.18%.

`COc1ccc(Cc2c(C)nc3nc(N)nc(N)c3c2C)cc1`: the inhibition turned out to be 39%.

For the compound `Cc1cnc(-c2ccc(NC(=O)N3CCc4cc5nccc(N6CCN7CCC[C@H]7C6)c5cc43)c3ccccc23)o1`, the inhibition was found to be 3.29%.

As for `O=C(O)/C=C/c1cccc(F)c1F`, the inhibition was found to be 1.29%.

`CCCOC(=O)c1ccc(OCCCON2C(=N)N=C(N)NC2(C)C)cc1`: the inhibition came to 2.28%.

As to `Cn1c(Sc2ncnc3sccc23)nc2ccccc21`, the inhibition is 2.32%.

With `O=[N+]([O-])c1cccc(-c2nc3cc(C4=NC5CCCCC5N4)ccc3[nH]2)c1` (stereo not drawn), the inhibition amounted to 0.61%.

Take `Clc1cc(Nc2ccnc3ccc(Br)cc23)ccc1Oc1ccc(Cl)c2ccccc12`: the inhibition worked out at 3.45%.

`Cc1cc(NCCCN2CCCC2=O)n2c(nc3ccccc32)c1C#N`: the inhibition stood at 0.96%.

For the compound `Oc1ccc(CCNc2nc(NCCCOc3ccccc3-c3ccncc3)nc(N3CCNCC3)n2)cc1`, the inhibition is 3.68%.

Consider `OCCN1CCN(Cc2cccc(-c3cccc(-c4nc5cc(F)ccc5[nH]4)c3)c2)CC1`, for which the inhibition amounted to 0.05%.

As for `CCc1c[nH]c2c(N3CCCCC3=O)cc(C(=O)N[C@@H](Cc3ccccc3)[C@H](O)CNCc3cccc(OC)c3)cc12`, the inhibition is -0.8%.

With `CC(=O)Nc1ccc(CN2Cc3ccc(NC(=O)Nc4ccc(Oc5ccccc5)cc4)cc3C2)s1`, the inhibition was found to be 1.61%.

`CCOc1cc(CC)ccc1C1CCN(CCN2CCC(NC(=O)c3ccc(-c4ccc(C#N)cc4)cc3)CC2)CC1`: the inhibition was -0.43%.

For the compound `COc1ccc(Nc2cc(C)nc(NCc3ccc4c(c3)OCO4)n2)cc1`, the inhibition was 5.82%.

On to `Oc1ccccc1N1CCN(c2ccc(-c3nc4ccccc4[nH]3)cn2)CC1`, for which the inhibition came to 2.48%.

`CCC[C@@H]([C@@H](CC1CCCCC1)C(=O)N[C@H](C(=O)Nc1nccc(N)n1)C(C)(C)C)N(O)C=O`: the inhibition was 3.28%.

Take `COc1ccccc1CCNc1nc(C)cc(N[C@@H](Cc2ccccc2)C(=O)NCCOc2ccccc2)n1`: the inhibition stood at 1.72%.

`CCC1(c2ccccc2)N=C(N)N(CCCc2ccccc2)C1=O` (stereo not drawn): the inhibition was 2.53%.

For the compound `CC(C)(C)Nc1cc(C(=O)N[C@@H](Cc2ccccc2)[C@H](O)CNC2CCOCC2)cc(N2CCCCS2(=O)=O)c1`, the inhibition was 0.29%.

As for `C=CCn1c(Sc2ccc(C#N)c([N+](=O)[O-])c2)nnc1-c1ccc(OC)cc1`, the inhibition is 4.25%.

In the case of `c1ccc(-c2ccc(-c3csc(Nc4ccncc4)n3)cc2)cc1`, the inhibition worked out at 0.44%.

As for `Clc1ccc2c(NCc3ccccn3)ccnc2c1`, the inhibition was 9.87%.

For `COc1ccc2c(c1)CC(CNC[C@H](O)c1cccc(Cl)c1)CC2` (stereo partly drawn), the inhibition is -1.38%.

Take `CCCCSc1nc2c(c(=O)n1Cc1ccco1)C1(CCCCC1)Cc1ccccc1-2`: the inhibition was 0.71%.

As for `CC1CCN(CC[C@H]2CCCN2S(=O)(=O)c2cccc(NC(=O)c3cc4ccccc4s3)c2)CC1`, the inhibition was determined as 4.95%.

Take `CC(C)=C(C(=O)OCc1ccccc1)N1C(=O)[C@@H](NC(c2ccccc2)(c2ccccc2)c2ccccc2)[C@H]1[S+]([O-])CC(=O)OC(C)(C)C` (stereo partly drawn): the inhibition amounted to 0.68%.

Turning to `COc1ccc(CN2CCCC(OC(c3ccc(F)cc3)c3ccc(F)cc3)C2)c(O)c1` (stereo not drawn), the inhibition stood at 9.08%.

Turning to `O=C(Cn1cnc2c(nnn2Cc2ccccc2F)c1=O)Nc1ccc2c(c1)OCCO2`, the inhibition was 1.31%.

As to `Cc1ccc(C(=O)Nc2ccc(Cl)c(N3CCN(CCc4ccccc4)CC3)c2)cc1`, the inhibition turned out to be 4.14%.

As for `Cn1ccnc1S(=O)(=O)CCNCc1ccc(-c2ccc3ncnc(Nc4ccc(OCc5cccc(F)c5)c(Cl)c4)c3c2)o1`, the inhibition was determined as 3.08%.

In the case of `O=C(NCCc1ccccc1)[C@H](Cc1ccccc1)Nc1ccnc(NCC2CCCCC2)n1`, the inhibition was -0.55%.

In the case of `COc1cccc2cc(C(=O)N[C@@H](CC(C)C)C(=O)N[C@H](/C=N/NC(=O)Cc3cccnc3)CCc3ccccc3)oc12`, the inhibition turned out to be 3.03%.

As for `COc1ccc2nccc([C@@H](O)CN3CCC(NC(=O)C(c4ccccc4C)N4CCC(Cc5ccccc5)CC4)CC3)c2c1` (stereo partly drawn), the inhibition worked out at 1.73%.

The next experiment concerns the target Hexose transporter 1 (Plasmodium falciparum) (UniProt O97467). Briefly: ST_JUDE_LEISH: Cytotoxicity at 2uM final concentration against transgenic Leishmania Mexicana promastigotes LmPfHT that are glucose transport deficient and complemented with the Plasmodium falciparum hexose transporter. Activity is measured by DNA content using SYBR green in vitro. It counts as functional.
With `CCCCCCOc1ccc(/C(N)=N\Cc2ccccc2)c2c1CCCC2`, the inhibition turned out to be 3.36%.

For `CCOc1cc(Cc2cnc(N)nc2N)cc(OCC)c1OCCCCC(=O)OC`, the inhibition amounted to 0.23%.

Consider `COc1ccc(CNC2CCN(C)CC2)cc1-c1ccc(S(=O)(=O)NCCc2ccccn2)s1`, for which the inhibition is -0.03%.

On to `N#Cc1ccc(CN2CCC(NC(=O)c3ccc(-c4nnc(-c5cccc6ccccc56)o4)cc3)CC2)cc1`, for which the inhibition came out at 2.48%.

For `O=C(CSc1cccc[n+]1[O-])c1ccc(Cc2ncc(C(F)(F)F)cc2Cl)s1`, the inhibition stood at 9.48%.

On to `N#Cc1ccc(N(CCOc2ccc(Cl)c(F)c2)Cc2ccccc2C(F)(F)F)cc1C(F)(F)F`, for which the inhibition was 0.42%.

With `COc1ccc(Cc2c(C)nc3nc(N)nc(N)c3c2C)cc1`, the inhibition was found to be 38.2%.

For `Cc1cnc(-c2ccc(NC(=O)N3CCc4cc5nccc(N6CCN7CCC[C@H]7C6)c5cc43)c3ccccc23)o1`, the inhibition was 3.79%.

Regarding `O=C(O)/C=C/c1cccc(F)c1F`, the inhibition was found to be 1.5%.

In the case of `CCCOC(=O)c1ccc(OCCCON2C(=N)N=C(N)NC2(C)C)cc1`, the inhibition is -0.38%.

As to `Cn1c(Sc2ncnc3sccc23)nc2ccccc21`, the inhibition came to 2.23%.

For `O=[N+]([O-])c1cccc(-c2nc3cc(C4=NC5CCCCC5N4)ccc3[nH]2)c1` (stereo not drawn), the inhibition was 2.08%.

With `Clc1cc(Nc2ccnc3ccc(Br)cc23)ccc1Oc1ccc(Cl)c2ccccc12`, the inhibition was 3.8%.

Regarding `Cc1cc(NCCCN2CCCC2=O)n2c(nc3ccccc32)c1C#N`, the inhibition is 3.33%.

With `Oc1ccc(CCNc2nc(NCCCOc3ccccc3-c3ccncc3)nc(N3CCNCC3)n2)cc1`, the inhibition was found to be 5.15%.

Turning to `OCCN1CCN(Cc2cccc(-c3cccc(-c4nc5cc(F)ccc5[nH]4)c3)c2)CC1`, the inhibition was 1.75%.

Regarding `CCc1c[nH]c2c(N3CCCCC3=O)cc(C(=O)N[C@@H](Cc3ccccc3)[C@H](O)CNCc3cccc(OC)c3)cc12`, the inhibition was -2.31%.

`CC(=O)Nc1ccc(CN2Cc3ccc(NC(=O)Nc4ccc(Oc5ccccc5)cc4)cc3C2)s1`: the inhibition was -0.21%.

Regarding `CCOc1cc(CC)ccc1C1CCN(CCN2CCC(NC(=O)c3ccc(-c4ccc(C#N)cc4)cc3)CC2)CC1`, the inhibition was 0.77%.

As to `COc1ccc(Nc2cc(C)nc(NCc3ccc4c(c3)OCO4)n2)cc1`, the inhibition amounted to 4.09%.

For `Oc1ccccc1N1CCN(c2ccc(-c3nc4ccccc4[nH]3)cn2)CC1`, the inhibition was found to be 1.99%.

As for `CCC[C@@H]([C@@H](CC1CCCCC1)C(=O)N[C@H](C(=O)Nc1nccc(N)n1)C(C)(C)C)N(O)C=O`, the inhibition turned out to be 4.83%.

As to `COc1ccccc1CCNc1nc(C)cc(N[C@@H](Cc2ccccc2)C(=O)NCCOc2ccccc2)n1`, the inhibition is 1.1%.

Turning to `CCC1(c2ccccc2)N=C(N)N(CCCc2ccccc2)C1=O` (stereo not drawn), the inhibition was 1.89%.

Take `CC(C)(C)Nc1cc(C(=O)N[C@@H](Cc2ccccc2)[C@H](O)CNC2CCOCC2)cc(N2CCCCS2(=O)=O)c1`: the inhibition was 0.07%.

On to `C=CCn1c(Sc2ccc(C#N)c([N+](=O)[O-])c2)nnc1-c1ccc(OC)cc1`, for which the inhibition is 6.95%.

On to `c1ccc(-c2ccc(-c3csc(Nc4ccncc4)n3)cc2)cc1`, for which the inhibition was 1.9%.

Regarding `Clc1ccc2c(NCc3ccccn3)ccnc2c1`, the inhibition was 10.9%.

As to `COc1ccc2c(c1)CC(CNC[C@H](O)c1cccc(Cl)c1)CC2` (stereo partly drawn), the inhibition was found to be 0.78%.

On to `CCCCSc1nc2c(c(=O)n1Cc1ccco1)C1(CCCCC1)Cc1ccccc1-2`, for which the inhibition worked out at 1.36%.

For `CC1CCN(CC[C@H]2CCCN2S(=O)(=O)c2cccc(NC(=O)c3cc4ccccc4s3)c2)CC1`, the inhibition came out at 6.97%.

As to `CC(C)=C(C(=O)OCc1ccccc1)N1C(=O)[C@@H](NC(c2ccccc2)(c2ccccc2)c2ccccc2)[C@H]1[S+]([O-])CC(=O)OC(C)(C)C` (stereo partly drawn), the inhibition is -0.01%.

In the case of `COc1ccc(CN2CCCC(OC(c3ccc(F)cc3)c3ccc(F)cc3)C2)c(O)c1` (stereo not drawn), the inhibition was determined as 8.89%.

As for `O=C(Cn1cnc2c(nnn2Cc2ccccc2F)c1=O)Nc1ccc2c(c1)OCCO2`, the inhibition worked out at 0.66%.

For the compound `Cc1ccc(C(=O)Nc2ccc(Cl)c(N3CCN(CCc4ccccc4)CC3)c2)cc1`, the inhibition came out at 8.02%.

With `Cn1ccnc1S(=O)(=O)CCNCc1ccc(-c2ccc3ncnc(Nc4ccc(OCc5cccc(F)c5)c(Cl)c4)c3c2)o1`, the inhibition was determined as 6.11%.

With `O=C(NCCc1ccccc1)[C@H](Cc1ccccc1)Nc1ccnc(NCC2CCCCC2)n1`, the inhibition was 2.47%.

For `COc1cccc2cc(C(=O)N[C@@H](CC(C)C)C(=O)N[C@H](/C=N/NC(=O)Cc3cccnc3)CCc3ccccc3)oc12`, the inhibition was determined as 5.36%.

In the case of `COc1ccc2nccc([C@@H](O)CN3CCC(NC(=O)C(c4ccccc4C)N4CCC(Cc5ccccc5)CC4)CC3)c2c1` (stereo partly drawn), the inhibition was determined as 1.16%.

The inhibition is the change of the read-out against control, counted positive when it falls.
